The source of these data is ChEMBL document CHEMBL1157539, “Thousands of chemical starting points for antimalarial lead identification” (Nature, 2010).

What all share (format): functional
For assay [1], the system named is Plasmodium falciparum. The assay can be described thus: GSK_TCMDC: Inhibition of Plasmodium falciparum 3D7 in whole red blood cells, using parasite LDH activity as an index of growth. Test compounds present at 2uM.
The test system of assay [2] is Plasmodium falciparum. In words: GSK_TCMDC: Inhibition of Plasmodium falciparum Dd2 in whole red blood cells, using parasite LDH activity as an index of growth. Test compounds present at 2uM.
The test system of the next assay is HepG2. The assay can be described thus: GSK_TCMDC: Percent inhibition of human HepG2 cell line. Test compounds present at 10uM.

Turning to `CC(C)N(CCOc1ccc2c(c1)N(C(=O)Nc1ccc(Cl)c(Cl)c1)CC2)C(C)C.O=C(O)C(F)(F)F`, the values for the Inhibition in the assay with Plasmodium falciparum [1], with Plasmodium falciparum [2] and in the assay with HepG2 were 100%, 39% and 15%, respectively.
Regarding `COc1ccc(OCc2ccccn2)c(C2CCN(CCCCNC(=O)c3ccc(NC(=O)c4ccc(Cl)cc4)cc3)CC2)c1.Cl`, the Inhibition with Plasmodium falciparum [1] amounted to 98%; with Plasmodium falciparum [2], 71%; with HepG2, 18%.
Taken in the same sequence, the figures for `Cc1cc(C(=O)Nc2ccc(-c3ccccc3)cc2)no1` were 90%, 94% and 6%.
Taken in the same sequence, the figures for `CN1CCC(NCc2cccc(-c3cnc(NCc4ccccc4)nc3)c2)CC1.O=C(O)C(F)(F)F` were 100%, 67% and 12%.
Taken in the same sequence, the figures for `CN(C)CCN1CCN(CCCN2c3ccccc3Sc3ccc(C(F)(F)F)cc32)CC1.Cl` were 99%, 61% and 98%.
For `O=C(/C=C/c1cccc(OC(F)(F)F)c1)NCCCCCN1CCC(c2c[nH]c3ccccc23)CC1`, the Inhibition amounted to 93% with Plasmodium falciparum [1], 13% in the assay on Plasmodium falciparum [2] and 27% in the assay on HepG2.
Take `O=C(Cn1cc(C(F)(F)F)cc(Cl)c1=O)N1CCN(S(=O)(=O)c2ccc(Cl)cc2)CC1`: the Inhibition in the assay with Plasmodium falciparum [1] is on record as 99%; with Plasmodium falciparum [2] it was 69%; in the assay on HepG2 it was 14%.
Taken in the same sequence, the figures for `CC(C)C[C@H](NC(=O)c1cc2ccccc2s1)C(=O)N[C@H]1CCN(Cc2ccc(OCCN3CCNCC3)c3ccccc23)C1.O=C(O)C(F)(F)F` were 100%, 96% and 43%.
With `COc1ccccc1-n1c(-c2ccc3ccccc3c2)csc1=NC(=O)c1ccccc1`, the Inhibition was determined as 93% in the assay on Plasmodium falciparum [1], 79% with Plasmodium falciparum [2] and 0% with HepG2.
As to `COc1ccc(C2C(C(=O)Nc3ccc(C)cc3Br)c3ccccc3C(=O)N2C)cc1` (stereo not given), the Inhibition in the assay on Plasmodium falciparum [1] is 96%; with Plasmodium falciparum [2], 2%; in the assay on HepG2, 4%.

Usually Inhibition stands for the drop in the measured response relative to a control, in per cent. The low end stands for a response near the control, the high end for a response far below the control.
